The results in this text go back to PubChem BioAssay (NCI).

The structures appear in SMILES notation. The panel holds about 83,000 compounds, 20% with a hit somewhere; the sample as a whole holds those more often.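 Cells were grown in 96-well plates and exposed to the test compound at a single concentration for 48 hours; results are reported as percent growth, with values below 10 considered active.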 The source made the active and inactive calls.

The subject of the assay is MALME-3M melanoma. Nature of the assay: NCI-60 one-dose screen, 48 h (100 = growth as untreated, 0 = no growth, -100 = all killed). Conditions: 10 µM unless noted.
On to `O=C(Nc1cccc2ccccc12)c1cc2ccccc2cc1O`, for which the growth is -12.3% (active).

For `COc1cc2c(O)n(CCCN3CCOCC3)c3c4cnc5cccc(c(=O)c3c2cc1OC)c54`, the growth was 67.4% (inactive).

As to `C#CCNC(=O)CC[C@@H](C)[C@H]1CC[C@H]2[C@@H]3CC[C@@H]4CC(=O)CC[C@]4(C)[C@H]3CC[C@]12C`, the growth is -82.2% [100 µM] (active).

For the compound `COc1ccc(NC(=O)Nc2ccc(-c3cccnc3)cc2N2CCC(CO)CC2)cc1`, the growth was 67.2% (inactive).

On to `CC1(C(=O)O)CCC(N)(C(=O)O)C1(C)C` (configuration not stated), for which the growth is 113% (inactive).

Regarding `COc1ncc(-c2ccc3nccc(C#CCCCCC(=O)NO)c3c2)cc1NS(=O)(=O)c1ccc(F)cc1F`, the growth is -40.5% (active).

With `O=C(O)CC1CCCCC1c1ccccc1` (configuration not stated), the growth is 112% (inactive).

Take `CC(C)=CC/C=C(/C)[C@H]1CC[C@]2(C)[C@@H]1CC[C@@H]1[C@@]3(C)CCC(=O)NC(C)(C)[C@@H]3CC[C@]12C`: the growth is -85.2% [100 µM] (active).

On to `Cc1nc(Cl)c2c(n1)N(C)c1ccc(Cl)cc1C(C)C2` (configuration not stated), for which the growth was 95.6% (inactive).

On to `Cc1ccc(N)c(O)c1`, for which the growth was 72.4% (inactive).

Turning to `Nc1ccc(Cl)c([N+](=O)[O-])c1`, the growth was 119% (inactive).

Turning to `O=[N+]([O-])c1cccc(N=NNc2cccc([N+](=O)[O-])c2)c1`, the growth was 102% (inactive).

For the compound `C=C(C)[C@@H]1CC[C@]2(C)[C@H](CC[C@@H]3[C@@H]([C@@](C)(O)CCC=C(C)C)CC[C@]32C)[C@@]1(C)CCC(=O)N1CCN(C)CC1`, the growth was -89.6% [100 µM] (active).

As for `Cn1cc(-c2noc(C(=O)c3cn(C)c4ncc(Br)cc34)n2)c2ccccc21`, the growth is 80.5% (inactive).

`COc1cc(NCc2ccccc2O)c2ncccc2c1`: the growth is 92.9% (inactive).

Turning to `Cc1ccc(C2=C/C(=C/c3ccc(Br)cc3)C(=O)N2CCc2ccc(S(N)(=O)=O)cc2)cc1`, the growth is 93.4% (inactive).

Turning to `Nc1nc(Nc2ccccc2)c2ncn(Cc3ccc4c(c3)OCO4)c2n1`, the growth was 53% (inactive).

For `O=C(CCCSc1nc(-c2ccccc2)cc(-c2ccccc2)n1)NO`, the growth was 7.62% (active).

Regarding `FC(F)(F)c1ccc2c(c1)Sc1ccccc1N2`, the growth is 100% (inactive).

In the case of `O=C1NC(=O)C(Cc2ccccc2)(Cc2ccccc2)N1`, the growth is 109% (inactive).

For `C=C(C)[C@@H]1CC[C@]2(C(=O)N3CCN(C)CC3)CC[C@]3(C)[C@H](CC[C@@H]4[C@@]5(C)C/C(=C/c6ccncc6)[C@H](O)C(C)(C)[C@@H]5CC[C@]43C)[C@@H]12`, the growth is -55.1% [100 µM] (active).

With `C[C@@H](NC(=O)[C@@H](CC(=O)N1CCC(N2CCCCC2)CC1)N1C(=O)[C@@H](N2C(=O)OC[C@@H]2c2ccccc2)[C@H]1/C=C/c1cccc(Cl)c1)c1ccccc1`, the growth is -33.7% (active).

Regarding `N#C/C(=C(/O)CCCO)c1nc2ccccc2c(=O)[nH]1`, the growth was 90.3% (inactive).

Turning to `Cn1cc(-c2nnc(-c3cn(C)c4ncc(Br)cc34)s2)c2cc(Br)ccc21`, the growth was 78.1% (inactive).

For the compound `CC1(C)CC[C@]2(C(=O)OC(=O)[C@]34CCC(C)(C)C[C@@H]3C3=CC[C@@H]5[C@@]6(C)CCC(=O)C(C)(C)[C@@H]6CC[C@@]5(C)[C@]3(C)CC4)CC[C@]3(C)C(=CC[C@@H]4[C@@]5(C)CCC(=O)C(C)(C)[C@@H]5CC[C@]43C)[C@H]2C1`, the growth is 81.2% [100 µM] (inactive).

`Cn1cc(-c2noc(-c3cn(C)c4ncc(Br)cc34)n2)c2cc(Cl)ccc21`: the growth is 35.4% (inactive).

Turning to `CCc1cccc(Cl)c1`, the growth is 120% (inactive).

`c1cc2ccc3cc2cc1CNCCN1CCNCc2ccc4ccc(cc4c2)CNCCN(CCNC3)CCNCc2ccc3ccc(cc3c2)CNCC1`: the growth was -13% (active).

On to `COc1ccc(-c2cc(-c3ccccc3)nc(NCCNc3ccnc4cc(Cl)ccc34)n2)cc1`, for which the growth is -77.1% (active).

Take `O=C(N/N=C\c1cc(Cl)ccc1O)N/N=C/c1cc(Cl)ccc1O`: the growth was 74.1% (inactive).

Turning to `O=C1Nc2ccccc2/C1=C/C(=O)c1ccc(N2CCCCC2)cc1`, the growth was 69.8% (inactive).

Regarding `O=c1c2c3c(sc2n2cnnc2n1Cc1ccccc1)CCCC3`, the growth is 95.8% (inactive).

Turning to `Cn1c(=O)c(C#N)c(-c2ccco2)n2c(S(=O)(=O)Cc3ccccc3)nnc12`, the growth was 63.6% (inactive).

In the case of `CCCCCn1sc(=O)n(Cc2ccc(CNC(=O)OCc3ccc4cccc(O)c4n3)cc2)c1=O`, the growth is -77.7% (active).

With `O=C(N/N=C/c1ccc([N+](=O)[O-])cc1)c1ccc(Br)o1`, the growth was 106% (inactive).

Take `C=C(C)[C@@H]1CC[C@]2(COCCC#N)CC[C@]3(C)[C@H](CC[C@@H]4[C@@](C)(CCCNCCC#N)[C@H](C(=C)C)CC[C@]43C)[C@@H]12`: the growth was -47.8% [100 µM] (active).

As for `C=C(C)[C@@H]1CC[C@]2(C(=O)OC)CC[C@]3(C)[C@H](CC[C@@H]4[C@@]5(C)CC/C(=N\OCCC(=NCCC#N)NOCCC#N)C(C)(C)[C@@H]5CC[C@]43C)[C@@H]12`, the growth was 25.3% [100 µM] (inactive).
